pS6 MEF inh: Acumen qHTS Assay for Inhibitors of the mTORC1 Signaling Pathway in MEF (Tsc2-/-, p53-/-) Cells: Sytravon. 0.78% of 44,000 active. Tsc2-/- p53-/- MEF, phospho-rpS6 immunofluorescence/PI, 24 h. AID 493208, 2011. Potency, µM (doses to about 38.3 µM), most hits filed as inhibitors; note: nearly all actives have a fitted effect of over 50% in size
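Tsc2-/-, p53-/- mouse embryonic fibroblasts (empty-vector line) exposed to compound 24 hrs at 37 C, fixed, immunostained for phospho-rpS6 and counterstained with propidium iodide. Acumen laser scanning gives % positive cells from Alexa 488/PI ratio, thresholded using 7.5 nM rapamycin; PI count gives viability.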
S16 F2sN tox: Cell viability qHTS assay in S16 Pmp22-F2sN cells; S16 Pmp22-F2sN Schwann cells viability, CellTiter-Glo, 24 h; Potency, µM (titrated, usually from 57.5 µM), actives largely listed as cytotoxic; 0.48% of 43,000 active; AID 1508642, 2021; note: nearly all actives have a fitted effect of over 65% in size
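Used to flag compounds lowering reporter output through toxicity, this quantitative HTS measures ATP-based CellTiter-Glo luminescence in S16 Pmp22-F2sN Schwann cells after 24 h compound exposure at 37C.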
p53null 32C kill: qHTS Screen for Compounds that Selectively Target Cancer Cells with p53 Mutations: Cytotoxicity of p53 Null Cells at the Permissive Temperature; H1299-neo p53 null cells, ATP luminescence, 24 h, 32C; Potency, µM (highest dose often 46.1 µM), most hits filed as cytotoxic; 0.62% of 55,000 active; AID 903, 2007; note: nearly all actives have a fitted effect of over 55% in size
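Cells lacking p53 (H1299-neo) are plated at 600 per well and allowed to settle overnight at 37C. Test compounds (up to 46 uM) are added and held 24 hours at 32C, then ATP is quantified by luminescence.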
PMP22 txn: Cell-based coincidence reporter assay to measure PMP22 gene transcription in S16 Pmp22-F2sN cells - Primary screen; S16 Pmp22-F2sN Schwann cells (luciferase reporters placed in the Pmp22 gene), FLuc/NLuc coincidence luminescence, 24 h; Potency, µM (top dose mostly 57.5 µM), hits mostly inhibitors; 2% of 43,000 active; active = clear falling dose curves in both reporters; inconclusive = both reporters move, but less clearly or upward; inactive = either reporter flat; the % is the NLuc reporter signal
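Transcriptional readout in edited S16(c9) cells: two luciferases reported from the Pmp22 locus, measured in turn after 24 h compound incubation.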
p53null 39C tox: qHTS Screen for Compounds that Selectively Target Cancer Cells with p53 Mutations: Cytotoxicity of p53 Null Cells at the Nonpermissive Temperature | 0.97% of 55,000 active | H1299 p53-null (neo) cells, 39C, ATPlite viability, 24 h | Potency, µM (titrated, usually from 46.1 µM), usual class: cytotoxic; note: nearly all actives have a fitted effect of over 50% in size
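Luminescent ATP signal reported cell survival after H1299 lines (neo, p53 null; or p53 A138V) received up to 46 uM compound and 24 hr incubation at 39C.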
OvCa metastasis: Primary qHTS assay for Inhibitors of ovarian cancer metastasis using an organotypic tumor microenvironment (TME) model | SKOV3ip1-GFP adhesion/invasion on 3D omental model, fluorescence | Potency, µM (series often up to 45.8 µM), hits mostly inhibitors | 0.1% of 46,000 active | AID 1963576, 2024; note: nearly all actives have a fitted effect of over 65% in size
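Primary human omental fibroblast/mesothelial 3D culture pre-formed 48 h. SKOV3ip1-GFP cells added with compounds (0.36-46 umol/L), incubated 2 h RT/16 h 37 C, fixed; GFP cells quantified at 488/509 nm.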
NLuc sat counter: Biochemical NLuc saturation counterscreen for small molecule modulators of PMP22 gene expression - Nano-Glo assay. AID 1508638, 2021. Secreted NLuc enzyme (filtered S16 cell medium), Nano-Glo luminescence. 4% of 690 active. Potency, µM (titrated, usually from 57.5 µM), most hits filed as inhibitors. shares compounds with PMP22 txn
NLuc Km ctr: Biochemical coelenterazine-based NLuc counterscreen for small molecule modulators of PMP22 gene expression - Km assay; shares compounds with PMP22 txn; secreted NLuc enzyme, coelenterazine luminescence, Km conditions; Potency, µM (series often up to 57.5 µM), hits mostly inhibitors; 5% of 690 active
FLuc ctr PMP22: Biochemical FLuc counterscreen for small molecule modulators of PMP22 gene expression | 690 tested, under 10 active | shares compounds with PMP22 txn | purified P. pyralis FLuc, luminescence, 10 min | Potency, µM (titrated, usually from 57.5 µM), actives largely listed as inhibitors
Target sequence (P08659 whole entry, looked up): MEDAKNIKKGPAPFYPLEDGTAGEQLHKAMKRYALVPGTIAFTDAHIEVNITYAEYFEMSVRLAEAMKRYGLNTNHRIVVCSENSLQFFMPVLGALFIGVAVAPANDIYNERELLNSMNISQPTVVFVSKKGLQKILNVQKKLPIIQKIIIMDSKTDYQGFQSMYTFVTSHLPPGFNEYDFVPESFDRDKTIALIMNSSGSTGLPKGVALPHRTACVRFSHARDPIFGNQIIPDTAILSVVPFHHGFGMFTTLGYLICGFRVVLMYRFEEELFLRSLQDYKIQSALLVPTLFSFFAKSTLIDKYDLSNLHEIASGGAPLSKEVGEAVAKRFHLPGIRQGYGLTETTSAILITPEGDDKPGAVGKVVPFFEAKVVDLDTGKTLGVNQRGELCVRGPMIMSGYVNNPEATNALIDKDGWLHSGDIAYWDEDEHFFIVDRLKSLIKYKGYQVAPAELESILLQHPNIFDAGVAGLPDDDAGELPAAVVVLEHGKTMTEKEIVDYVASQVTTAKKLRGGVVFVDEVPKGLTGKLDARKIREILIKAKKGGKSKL
S16 viab conf: Cell viability qHTS assay in S16 Pmp22-F2sN cells - Confirmatory screen; S16 Schwann cells viability, CellTiter-Glo ATP luminescence, 24 h; 7% of 690 active; Potency, µM (highest dose often 57.5 µM), most hits filed as cytotoxic; shares compounds with PMP22 txn
PMP22 txn conf: Cell-based coincidence reporter assay to measure PMP22 gene transcription in S16 Pmp22-F2sN cells - Confirmatory screen; Potency, µM (titrated, usually from 57.5 µM), most hits filed as inhibitors; shares compounds with PMP22 txn; AID 1508646, 2021; 22% of 690 active; S16 Schwann cells Pmp22-F2sN, dual luciferase, 24 h; active = clear falling dose curves in both reporters; inconclusive = both reporters move, but less clearly or upward; inactive = either reporter flat; the % is the FLuc reporter signal
PMP22 prot conf: Cell-based HiBiT reporter assay to measure PMP22 protein expression in S16 Pmp22-HiBiT cells - Confirmatory screen; shares compounds with PMP22 txn; S16 Schwann cells Pmp22-HiBiT, luminescence, 48 h; Potency, µM (series often up to 27.9 µM), actives largely listed as inhibitors; 95 tested, under 10 active
Target sequence (P25094 whole entry, looked up): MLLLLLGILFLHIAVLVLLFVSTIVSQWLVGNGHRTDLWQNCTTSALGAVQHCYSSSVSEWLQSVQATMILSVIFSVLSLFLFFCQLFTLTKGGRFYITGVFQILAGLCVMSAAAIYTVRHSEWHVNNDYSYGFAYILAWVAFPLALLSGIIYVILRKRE
Of the large screens only hits and unclear results are named; the others gave an inactive call (follow-up assays come after a bar, where shown). This is a sample that favours compounds with a hit; in the whole collection about 3.1% have one here. Unless noted, calls come from the whole dose curve; as a rule, active = well fitted curve in the direction sought with a large enough effect; inconclusive = small, poorly fitted or top-dose-only effect, or another doubt; inactive = no such curve, though single readings can be large; an effect the other way counts as inactive or inconclusive.

CCCCNC(=O)c1cnn2c(C)c(Cc3c(C)cc(C)cc3C)c(C)nc12	p53null 32C kill inconclusive, PMP22 txn inconclusive
CCC(Sc1nc2ccccc2c2nc(-c3ccccc3)nn12)C(=O)Nc1cccc(OC)c1 (centres undefined)	S16 F2sN tox inconclusive, PMP22 txn 13µM | NLuc sat counter inactive | NLuc Km ctr inactive | FLuc ctr PMP22 inactive | S16 viab conf inactive | PMP22 txn conf 15µM | PMP22 prot conf inconclusive
CCCNC(=O)c1ccc2c(c1)N=C(C)c1c(C)ccc(C)c1S2	pS6 MEF inh inconclusive, PMP22 txn 0.39µM, p53null 39C tox inconclusive | NLuc sat counter inactive | NLuc Km ctr inconclusive | FLuc ctr PMP22 inactive | S16 viab conf inactive | PMP22 txn conf inconclusive
COc1ccccc1Cn1cc(C(=O)c2ccc(Cl)cc2)c(=O)c2cc3c(cc21)OCCO3	PMP22 txn inconclusive
c1ccc(CNc2nc(N3CCOc4ccccc43)nc3c2CCCC3)cc1	none (no result: pS6 MEF inh, S16 F2sN tox, p53null 32C kill, PMP22 txn, p53null 39C tox)
CCc1ccc(S(=O)(=O)c2nnn3c2nc(N(CC)Cc2ccccc2)c2cc(Cl)ccc23)cc1	PMP22 txn 6.7µM | NLuc sat counter inactive | NLuc Km ctr inactive | FLuc ctr PMP22 inactive | S16 viab conf inactive | PMP22 txn conf inactive
O=C(Nc1ccc2nc(SCC(=O)N3CCCC3)sc2c1)c1cccc(Cl)c1	p53null 39C tox inconclusive
O=C(N[C@@H](c1ccccc1)[C@@H]1CCCCN1)c1cccc(C(F)(F)F)c1Cl	none (no result: pS6 MEF inh, S16 F2sN tox, p53null 32C kill, PMP22 txn, p53null 39C tox)
CCCCN(Cc1cc2ccccc2[nH]c1=O)C(=O)c1cccc(Cl)c1	PMP22 txn 20µM | NLuc sat counter inconclusive | NLuc Km ctr inconclusive | FLuc ctr PMP22 inactive | S16 viab conf inconclusive | PMP22 txn conf inactive
CCCNC(=O)c1cnn2c(C)c(Cc3c(C)cc(C)cc3C)c(C)nc12	S16 F2sN tox inconclusive, PMP22 txn 15.8µM | NLuc sat counter inconclusive | NLuc Km ctr 21.7µM | FLuc ctr PMP22 inactive | S16 viab conf inactive | PMP22 txn conf inconclusive
CCOC(=O)C=C[C@H](C[C@@H]1CCNC1=O)NC(=O)[C@@H](CC(=O)[C@@H](NC(=O)c1cc(C)on1)C(C)C)Cc1ccc(F)cc1	none (no result: pS6 MEF inh, S16 F2sN tox, p53null 32C kill, PMP22 txn, p53null 39C tox)
CCOC(=O)c1ccccc1NC(=O)n1ncc2cc(Cl)ccc21	none
Cc1cccc(C(=O)Nc2cccc(C(=O)OCc3cc(=O)n4nc(C(C)C)sc4n3)c2)c1	PMP22 txn 13µM | NLuc sat counter inactive | NLuc Km ctr inactive | FLuc ctr PMP22 inconclusive | S16 viab conf inactive | PMP22 txn conf inactive
Fc1ccc(F)c(Nc2c3c(nc4ccc(Cl)cc24)CCC3)c1	PMP22 txn 19µM | NLuc sat counter inconclusive | NLuc Km ctr inconclusive | FLuc ctr PMP22 inactive | S16 viab conf inactive | PMP22 txn conf inactive
Nc1ccc(C(=O)c2cc3c(ccc4ccccc43)[nH]2)cc1	none (no result: pS6 MEF inh, S16 F2sN tox, p53null 32C kill, PMP22 txn, p53null 39C tox)
CN(C1CCCCC1)S(=O)(=O)c1ccc2c(c1)c(=O)c(C(=O)NCc1ccc(Cl)cc1)cn2C	PMP22 txn inconclusive | NLuc sat counter inactive | NLuc Km ctr inactive | FLuc ctr PMP22 inactive | S16 viab conf inactive | PMP22 txn conf inactive
CCc1cncnc1N1CCN(Cc2nc3ccc(C(F)(F)F)cc3[nH]2)CC1	none (no result: pS6 MEF inh, S16 F2sN tox, p53null 32C kill, PMP22 txn, p53null 39C tox)
CCc1ccccc1NC(=O)CSc1ncc(S(=O)(=O)c2ccccc2)c(N)n1	none
CCCCCOc1ccc(/C=C/C(=O)Nc2sc(C)c(C)c2C(=O)OCC)cc1OC	PMP22 txn 7.1µM | NLuc sat counter inactive | NLuc Km ctr inactive | FLuc ctr PMP22 inactive | S16 viab conf inactive | PMP22 txn conf inactive
CCN(CC)CCCNC(=O)CSc1c2c(nc3cc(Cl)ccc13)CCCC2	pS6 MEF inh inconclusive, S16 F2sN tox inconclusive, PMP22 txn 6.7µM, p53null 39C tox 13µM, OvCa metastasis inconclusive | NLuc sat counter inactive | NLuc Km ctr inactive | FLuc ctr PMP22 inactive | S16 viab conf inconclusive | PMP22 txn conf 10µM | PMP22 prot conf inactive
Cc1ccc(CNC(=O)c2nc(S(=O)(=O)Cc3ccc(C)cc3)ncc2Cl)cc1	S16 F2sN tox inconclusive, PMP22 txn 10µM, p53null 39C tox inconclusive | NLuc sat counter inactive | NLuc Km ctr inactive | FLuc ctr PMP22 inactive | S16 viab conf inactive | PMP22 txn conf 17µM | PMP22 prot conf inactive
COc1ccc(NC(=O)Cn2cnc3ccc(S(=O)(=O)N4CCC(C)CC4)cc3c2=O)c(OC)c1	none (no result: p53null 32C kill, p53null 39C tox)

High-throughput results as filed in PubChem BioAssay.
